This note sets out measurements from article PMC7819943, “Rice protein-binding microarrays: a tool to detect cis-acting elements near promoter regions in rice”.

The full ranking holds about 39,000 sequences; the median of “fluorescence intensity (a.u.)” is about 4,300, and the highest 2% start at about 39,000. This is one part of a sample in which the highest values are shown more often than they occur.

The target in the assay is T1, OsSMF1 (Oryza sativa, UniProt Q6ZLB0 1-436).
T1 sequence: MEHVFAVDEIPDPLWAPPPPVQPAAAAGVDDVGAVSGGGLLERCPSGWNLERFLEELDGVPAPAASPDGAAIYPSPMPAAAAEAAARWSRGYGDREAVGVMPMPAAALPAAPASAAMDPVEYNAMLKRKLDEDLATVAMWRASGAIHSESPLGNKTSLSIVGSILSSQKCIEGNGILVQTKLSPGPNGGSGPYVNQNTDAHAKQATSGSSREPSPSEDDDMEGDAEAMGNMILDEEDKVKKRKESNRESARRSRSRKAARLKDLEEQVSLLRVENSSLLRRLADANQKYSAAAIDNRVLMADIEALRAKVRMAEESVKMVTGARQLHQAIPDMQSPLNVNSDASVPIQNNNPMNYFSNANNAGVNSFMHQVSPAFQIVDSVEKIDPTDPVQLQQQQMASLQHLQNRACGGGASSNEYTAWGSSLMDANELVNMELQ
As to the kind of experiment: protein-binding microarray (RPBM); PBS, 2% BSA, 51.3 ng/ul salmon testes DNA, 50 uM zinc acetate, 200 nM TF, 25 C, 1 h; high values mean tight binding. Conditions: protein: recombinant; tags: N-terminal polyhistidine and DsRed monomer fusion (pET32a); chain copies: 2; label: CyDye5-dUTP incorporated in the synthesized complementary strand; 3' TTTTT single-stranded linker to array surface; dsDNA, one strand shown. The method in brief: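 Binding signal is defined as the fluorescence intensity of each feature in arbitrary units, read on an Axon 4000B scanner. Transcription factors with N-terminal polyhistidine and DsRed fusions came from E. coli BL21-CodonPlus and were purified on Ni–NTA. They were incubated at 200 nM for 1 h at 25 °C on a custom Agilent array that had been made double-stranded with Cy5-dUTP, with 50 µM zinc acetate present, and the array was washed.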
For “CGAATAAGCCCTTAATGTGTACGTTATTTGGTTTATCCACCGGAGTCACCTAGTGCAG”, the binding signal is 3240 fluorescence intensity (a.u.).
The result for “TTCTTCCTATATAAGCACAACACACGTCCTTACTTGTGTGCGGAGTCACCTAGTGCAG” reads 5410 fluorescence intensity (a.u.); that for “CGTGCATCCGCTTGTGCTGCCACTTCGACAGCCCGCCCGGCGGAGTCACCTAGTGCAG”, 3570 fluorescence intensity (a.u.).
The result for “ACACATGGAACTTGTGCCATATATCTGTAGGTGTGAAAATCGGAGTCACCTAGTGCAG” reads 41300 fluorescence intensity (a.u.); that for “GGAGTAGATATTATCACTAGCTAGTCACACGGACACAGTGCGGAGTCACCTAGTGCAG”, 4900 fluorescence intensity (a.u.).
The result for “ATCTTAAATACTACTAGAAATTAACGGAGACTAAGGCTTGCGGAGTCACCTAGTGCAG” reads 26500 fluorescence intensity (a.u.).
Regarding “ATAGTTAGGTGACAATTGACAAGTGTCAAGTTGTGTATGACGGAGTCACCTAGTGCAG”, the binding signal was 3360 fluorescence intensity (a.u.).
Regarding “AAGCTAACTTGTGTTGCCTACACAAGTACTAAAATGGCATCGGAGTCACCTAGTGCAG”, the binding signal was 63600 fluorescence intensity (a.u.).
The result for “TCGTGGGAATGGCTGAGGATTAGGGCGCCACGTCATCGTTCGGAGTCACCTAGTGCAG” reads 45600 fluorescence intensity (a.u.); that for “ACCATATGACTTATATATCTGTCGTCAGCTCATTTCTATGCGGAGTCACCTAGTGCAG”, 7290 fluorescence intensity (a.u.); that for “GCAGCATCTGTGATCTCTCAGTGGGACCCACGTGTCATTGCGGAGTCACCTAGTGCAG”, 5010 fluorescence intensity (a.u.).
With “CGCGGCACGGGGAGACGACACGTCGGATGGTTGGCAGGAGCGGAGTCACCTAGTGCAG”, the binding signal was 16400 fluorescence intensity (a.u.).
The result for “CCCAGCACCCTACTACACCAACATACTCCTACGTGGAGCACGGAGTCACCTAGTGCAG” reads 6040 fluorescence intensity (a.u.).
As to “ACTGCTCACGCCTTAACTGCGCGTCTTAAGGTGGCGTGGCCGGAGTCACCTAGTGCAG”, the binding signal is 4310 fluorescence intensity (a.u.).
On to “ATTAGGCTCAAAAGATTCGTCTCGCGATTTTCAGACGAGCCGGAGTCACCTAGTGCAG”, for which the binding signal was 41800 fluorescence intensity (a.u.).
Turning to “CGGTTTTAGCTGACGTGGCGCCTACGTGGCAAAGTTGACCCGGAGTCACCTAGTGCAG”, the binding signal was 44700 fluorescence intensity (a.u.).
On to “TCCCACTCGATTTGGGAGAAAATACAGGGATTAAACTCTGCGGAGTCACCTAGTGCAG”, for which the binding signal is 3550 fluorescence intensity (a.u.).
The result for “GACGTGATAAAGAAGTTCAGATTTAGAAATAAATTTGAAGCGGAGTCACCTAGTGCAG” reads 3820 fluorescence intensity (a.u.); that for “GATGTTCAGATGTACAACAGTAATTTGATTGCATCGGCTTCGGAGTCACCTAGTGCAG”, 3270 fluorescence intensity (a.u.); that for “CTTCCATATATCCTTGTCACAAGCTAGCTCACAAAACTTCCGGAGTCACCTAGTGCAG”, 4680 fluorescence intensity (a.u.).
The result for “CGGGCACTCTCGTCTCCGACGTGAAGGCCCGAGATCACTGCGGAGTCACCTAGTGCAG” reads 60900 fluorescence intensity (a.u.).
Consider “TGACAGGTTGATGTGATGGAAAAGGACTGAAGGTTGGATCCGGAGTCACCTAGTGCAG”, for which the binding signal was 42400 fluorescence intensity (a.u.).
The result for “TGGTACATGGTGTGCCCTACCGAGCTTAGTCAACCACTTTCGGAGTCACCTAGTGCAG” reads 3230 fluorescence intensity (a.u.).
For the sequence “GCAGTTTGTCTCATGTGCTGCTGACTAGATATTGATCATACGGAGTCACCTAGTGCAG”, the binding signal was 11400 fluorescence intensity (a.u.).
As for “CGATCGATCGATTGTGAGCACCGAACTCCCTTAATTAGGACGGAGTCACCTAGTGCAG”, the binding signal was 3390 fluorescence intensity (a.u.).
The result for “ACAATACTACTATTTTATCATGACGATGACTGGAACTCCACGGAGTCACCTAGTGCAG” reads 4440 fluorescence intensity (a.u.).
The result for “AAATATAATAAATTTAATGTTAACATATTTTACACGTAAGCGGAGTCACCTAGTGCAG” reads 9740 fluorescence intensity (a.u.); that for “CTAGCCACTGAAGCATGGGTCATGATACAGCAGTTAATATCGGAGTCACCTAGTGCAG”, 3440 fluorescence intensity (a.u.).
The result for “ACATCCACAACCATCTCCACCTCACCTCGTCCATCGTCTCCGGAGTCACCTAGTGCAG” reads 6010 fluorescence intensity (a.u.); that for “ACACCATGCGTATGATGCAATACCTATTGACTCCATTGAACGGAGTCACCTAGTGCAG”, 3380 fluorescence intensity (a.u.); that for “CCCCAGAAAGTCCCCATATTTCTAGGAACTTCCGTTCTAGCGGAGTCACCTAGTGCAG”, 13900 fluorescence intensity (a.u.).
“CCTCTCCAGTACGCGTCGCCCCGCCACGTCAGCGACTGGCCGGAGTCACCTAGTGCAG”: the binding signal is 41600 fluorescence intensity (a.u.).
As for “AGATGATCTAGGCGTGCGTGCATGCATGCGTGGCCCGCCACGGAGTCACCTAGTGCAG”, the binding signal was 4340 fluorescence intensity (a.u.).
With “GCGGCTCGCCGTCATATGCGACGTGGCATGCACGACGCCGCGGAGTCACCTAGTGCAG”, the binding signal was 14300 fluorescence intensity (a.u.).
On to “CGTCGTGCCTACGGGCCGTTCGCGTGTCGTGTCGGCCCAACGGAGTCACCTAGTGCAG”, for which the binding signal is 3850 fluorescence intensity (a.u.).
The result for “GATTCGTTGAATACCGTCATTATTGGTGGGTTATCATCATCGGAGTCACCTAGTGCAG” reads 3490 fluorescence intensity (a.u.); that for “GATCTGTCACTGTATGGAATGATGCAAAGCTGCTGCTGATCGGAGTCACCTAGTGCAG”, 32000 fluorescence intensity (a.u.).
The result for “ATCAAAATGGCAACAAAAGGGAGTCCAAAGTGAAAATTTTCGGAGTCACCTAGTGCAG” reads 36100 fluorescence intensity (a.u.); that for “AAATAATGTGGCCGGACGGGCGGTAGGGTCCTGGCAGCAGCGGAGTCACCTAGTGCAG”, 28000 fluorescence intensity (a.u.); that for “GTCATATTTATTTGGATGATGTGGCATGTTCTGGTGGTGACGGAGTCACCTAGTGCAG”, 15700 fluorescence intensity (a.u.).
Regarding “CGTGCGGCGGATCGTGGTGGACGCGAGCGGCGGCGGCGACCGGAGTCACCTAGTGCAG”, the binding signal is 3440 fluorescence intensity (a.u.).
As to “CGCCATGGGCGACATCGACATCTACAGCCTCTACACTCCGCGGAGTCACCTAGTGCAG”, the binding signal is 44200 fluorescence intensity (a.u.).
Take “TCATTAACATCAATATGAATGTGAGAAATGCTAGAATGACCGGAGTCACCTAGTGCAG”: the binding signal is 3240 fluorescence intensity (a.u.).
